Laboratory results: PubChem BioAssay (EPA / NIEHS)
The source made the active and inactive calls. The calls were made as follows: active = hit-call score of the fitted dose curve at least 0.9, where 1 is the maximum; inactive = score below 0.9.

What follows are compounds tested against X-box-binding protein 1 (Homo sapiens) (UniProt P17861) (assay: ATG_Xbp1_CIS: Attagene CIS-FACTORIAL HepG2 Assay for human X-box Binding Protein 1 (XBP1) (AID 2282972)). Details: HepG2 XBP1 cis-element reporter, Attagene multiplex; actives raise or lower the signal.
Sequence of X-box-binding protein 1 (Homo sapiens) (P17861 whole entry, looked up): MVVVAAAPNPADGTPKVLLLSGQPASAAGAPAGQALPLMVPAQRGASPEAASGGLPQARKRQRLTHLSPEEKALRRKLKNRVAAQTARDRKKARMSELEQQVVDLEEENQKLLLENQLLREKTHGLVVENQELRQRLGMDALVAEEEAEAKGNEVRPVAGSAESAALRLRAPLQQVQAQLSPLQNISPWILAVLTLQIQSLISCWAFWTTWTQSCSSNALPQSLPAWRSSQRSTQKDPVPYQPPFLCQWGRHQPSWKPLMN
Protocol: ATG_CIS is a cell-based, multiplexed-readout assay that uses HepG2, a human liver cell line, with measurements taken at 24 hours after chemical dosing in a 24-well plate.ATG_Xbp1_CIS is one of 52 assay component(s) measured or calculated from the ATG_CIS assay. It is designed to make measurements of mRNA induction, a form of inducible reporter, as detected with fluorescence intensity signals by Reverse transcription polymerase chain reaction (RT-PCR) and Capillary electrophoresis technology.Data from the assay component ATG_Xbp1_CIS was analyzed into 1 assay endpoint. This assay endpoint, ATG_Xbp1_CIS, was analyzed with bidirectional fitting relative to DMSO as the negative control and baseline of activity. Using a type of inducible reporter, measures of mRNA for gain or loss-of-signal activity can be used to understand the reporter gene at the transcription factor-level as they relate to the gene XBP1. Furthermore, this assay endpoint can be referred to as a primary readout, because this assay has produced multiple assay endpoints where this one serves a reporter gene function. To generalize the intended target to other relatable targets, this assay endpoint is annotated to the dna binding intended target family, where the subfamily is basic leucine zipper.
Human liver HepG2 cells are transiently transfected with multiple reporter transcription units (MRTUs) in 6-well plates using FuGene 6 reagent (Roche; 3 ml FuGene/1 mg DNA). The MRTU constructs are regulated by a cis-regulating element (promoter). […] A major difference between the CIS and TRANS system is that in CIS activities of endogenous TFs are measured, whereas the TRANS assay evaluates changes in activities of exogenous, chimeric NR-Gal4 proteins. […] At the end of 24 hour incubation, total RNA was isolated using TriZol reagent (Invitrogen). The isolated RNA is then reverse-transcribed using oligo(dT) primer and Mo-MLV reverse transcriptase (Invitrogen) with DNAse I (Ambion) treatment for 30 min. The one-tenth of the produced cDNA was amplified by PCR using Taq DNA polymerase (Invitrogen) and two reporter sequence-specific primers. The PCR products were fluorescently labeled by primer extension with 6-arboxyfluorescein (6-FAM) 5'-labeled reporter sequence-specific primer (2 min at 95 C, 20 s at 68 C and 10 min at 72 C) and these products were digested with 5U of HpaI (New England Biolabs) for 2h at 37 C. The fragments were purified using Qiaquick PCR columns (Qiagen), analyzed on an ABI 3130xL genetic analyzer (Applied Biosystems) with peak positions identified by using a set of X-rhodamine (ROX)-labeled MapMarker1000 molecular weight standards (BioVentures). The raw capillary electrophoresis data was processed using Attagraph software (Attagene).
For `CCCCCCOC(=O)CCCCCCCC(=O)OCCCCCC`, the outcome was “inactive”. For `O=C(Oc1ccccc1)c1ccccc1`, the outcome was “inactive”. `CCCCCC1CCCC(=O)O1` (stereo not given) was tested, and the outcome was “inactive”. For `CC=CC(=O)O`, the outcome was “inactive”. `OCCOCCOCCOCCOCCO` was tested, and the outcome was “inactive”. In the case of `CC1=C(CC=O)C(C)(C)CCC1`, the outcome is reported as “inactive”. In the case of `CC1(C)S[C@@H]2[C@H](NC(=O)[C@H](N)c3ccccc3)C(=O)N2[C@H]1C(=O)O`, the outcome is reported as “inactive”. `Cc1cc2nc3c(=O)[nH]c(=O)nc-3n(C[C@H](O)[C@H](O)[C@H](O)CO)c2cc1C` was tested, and the outcome was “inactive”. For `CCOc1ccc2c(c1)C(C)CC(C)(C)N2` (stereo not given), the outcome was “inactive”. For `CC/C=C\CCO`, the outcome was “inactive”. For `CN(C)Cc1cc(C(C)(C)C)c(O)c(C(C)(C)C)c1`, the outcome was “inactive”. In the case of `Oc1cccc2ccccc12`, the outcome is reported as “inactive”. In the case of `C=CCOC(=O)C(=C)C`, the outcome is reported as “inactive”. For `CCCCC(CC)COC(=O)CS` (stereo not given), the outcome was “inactive”. For `Oc1ccc(Cl)cc1C1CCCC1`, the AC50 was 43.1 µM (active). With `c1cc[c]([Bi]([c]2ccccc2)[c]2ccccc2)cc1` the outcome was “inactive”. `COC(=O)[C@]1(C)CCC[C@@]2(C)[C@H]1CC=C1C=C(C(C)C)CC[C@@H]12` was tested, and the outcome was “inactive”. `CN(C)c1ccc(C(c2ccccc2)c2ccc(N(C)C)cc2)cc1` was tested, and the outcome was “inactive”. `Nc1nnc(-c2ccc([N+](=O)[O-])o2)o1` was tested, and the outcome was “inactive”. In the case of `CC(=O)c1nccs1`, the outcome is reported as “inactive”. `COCCCN` was tested, and the outcome was “inactive”. In the case of `CCC(C)=NO`, the outcome is reported as “inactive”. For `O=C(O)/C=C/C(=O)O`, the outcome was “inactive”. In the case of `CCc1cc(C(N)=S)ccn1`, the outcome is reported as “inactive”. For `COc1ccccc1OCC(O)CO` (stereo not given), the outcome was “inactive”. In the case of `CC/C=C\CC1=C(C)CCC1=O`, the outcome is reported as “inactive”. In the case of `CN(C)CCCN1c2ccccc2CCc2ccc(Cl)cc21`, the outcome is reported as “inactive”. In the case of `CCCOCCC`, the outcome is reported as “inactive”. `C=C1CC[C@H]2C[C@@H]1C2(C)C` was tested, and the outcome was “inactive”. With `CC1=NN(c2cc(Cl)c(S(=O)(=O)O)cc2Cl)C(=O)C1N=Nc1ccc(S(=O)(=O)O)cc1` (stereo not given) the outcome was “inactive”. `Cc1cccnc1` was tested, and the outcome was “inactive”. With `O=C(CC(C(=O)OC1CCCCC1)S(=O)(=O)O)OC1CCCCC1` (stereo not given) the outcome was “inactive”. In the case of `COC(=O)/C=C\C(=O)OC`, the outcome is reported as “inactive”. With `CCCCCCCCCCCCCC` the outcome was “inactive”. For `CCCC(=O)OC`, the outcome was “inactive”. `CC(C)CC(=O)O` was tested, and the outcome was “inactive”. `COc1cccc(OC)c1C(=O)O` was tested, and the outcome was “inactive”. `COc1ccc2ccccc2c1` was tested, and the outcome was “inactive”. In the case of `O=C1NC(=O)[C@@H]2CC=CC[C@H]12`, the outcome is reported as “inactive”. `CC(C)CC(=O)CC(C)C` was tested, and the outcome was “inactive”.
